Beta apoptosis = inhibitors of cytokine-induced beta cell apoptosis, primary screen, luminescence | INS-1E cytokine-induced death, ATP luminescence, 48 h; percent of positive-control rescue, neutral wells zero | protection from apoptosis, % (no concentration beside the values) | hit rate 0.8% among 300,000 | AID 435005, 2010;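 active = Every replicate reaches about 75%, or at least half do and their mean reaches it too, limit read from the data; inconclusive = At least half of replicates reach the limit but their mean does not; inactive = Under half of replicates reach the limit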;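 note: 0% = cytokine-treated negative control wells and 100% = positive control rescue; higher means more ATP so stronger rescue from cytokine killing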
Mdm2-MdmX inh = inhibitors of human Mdm2-MdmX association, primary screen, cell-based, luminescence, split luciferase, SaOS-2, uHTS. SaOS-2 split-luciferase Mdm2/MdmX complementation. inhibition, % at 8 µM. hit rate 3% among 330,000. AID 485346, 2010;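 active = inhibition of at least 50% at 8 µM in the primary screen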
CSC inhib = cancer stem cell viability inhibitors, primary screen, luminescence. cancer stem cell-like cells viability. hit rate 1.1% among 300,000. inhibition, % at 7.5 µM. AID 2717, 2010; in the data active = inhibition above about 75%; inconclusive = no clear call, values can overlap the other calls; tested in HMLE shEcad cells
Calb FLC = C. albicans growth inhibition with fluconazole, primary screen, CaCi-2 strain, Alamar Blue fluorescence. C. albicans CaCi-2 (fluconazole-resistant clinical isolate) + fluconazole, 48 h. growth inhibition, % (concentration not given with the values). hit rate 0.57% among 300,000;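 active = growth inhibition above about 58% in most replicates, limit read from the data, passing the limit was not always enough; inconclusive = exactly half the replicates above a set limit; inactive = most replicates below a set limit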;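 note: all wells also contain fluconazole at 8 µg/ml as a sub-toxic cotreatment; 0% = median of DMSO wells and 100% = median of geldanamycin control wells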
PP5 primary = PP5 phosphatase inhibitors, primary screen, biochemical, fluorescence; purified PP5c, OMFP substrate fluorescence; inhibition, % at 6.7 µM; hit rate 0.18% among 320,000; AID 1987, 2009; Serine/threonine-protein phosphatase 5 (Homo sapiens), P53041;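 active = inhibition above the campaign's mean inhibition across all tested compounds plus 3 SD, cut at about 9.5% in these data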;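 note: 0% = DMSO only and 100% = 100 µM cantharidin control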
PP1 inh = PP1-alpha phosphatase inhibitors, primary screen, counter-screen for PP5 inhibitor project, biochemical, fluorescence, OMFP substrate, single point; Serine/threonine-protein phosphatase PP1-alpha catalytic subunit (Homo sapiens), P62136; purified PP1alpha; inhibition, % at 6.7 µM; hit rate 0.9% among 320,000; AID 2235, 2010;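 active = inhibition above the mean inhibition of all tested compounds plus 3 SD, computed separately for each screening campaign, cut at about 15% in these data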
Target sequence (P62136 whole entry, looked up): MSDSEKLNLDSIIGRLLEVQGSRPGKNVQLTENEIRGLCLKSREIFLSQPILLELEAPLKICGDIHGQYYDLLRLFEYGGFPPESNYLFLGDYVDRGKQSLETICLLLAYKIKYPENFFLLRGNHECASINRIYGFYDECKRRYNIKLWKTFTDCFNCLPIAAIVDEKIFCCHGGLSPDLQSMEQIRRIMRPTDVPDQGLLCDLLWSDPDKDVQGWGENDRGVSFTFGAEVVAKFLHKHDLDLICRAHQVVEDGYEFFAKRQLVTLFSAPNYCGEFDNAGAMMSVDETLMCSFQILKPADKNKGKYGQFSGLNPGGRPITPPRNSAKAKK
Numbers without * were called inactive; ? = inconclusive; . = no result shown. The list is not random: actives were taken first. Their share in the collection is about 4.9%.

SMILES	Beta apoptosis	Mdm2-MdmX inh	CSC inhib	Calb FLC	PP5 primary	PP1 inh
O=P(OCC1CC1)(c1ccccc1)c1ccccc1	-9.2	23.5	-11.5	?	1.0	-0.2
Cc1ccc(CN2CCC(n3nccc3NC(=O)CCOc3ccccc3)CC2)cc1C	-1.5	40.6	-3.4	-13.9	1.4	-3.8
Cc1cccc(Oc2cc(NC(=O)c3ccccc3)cc([N+](=O)[O-])c2)c1	100.1*	15.9	55.2	-0.2	4.2	8.3
O=C1C(=O)N(O)C2CCCCC2N1O (configuration not stated)	-4.4	-0.2	-4.6	15.8	3.0	-1.1
CCOC(=O)C1CCN(C(=O)c2cc3c(=O)n4ccccc4nc3n2C)CC1	-1.9	16.0	-2.9	-9.1	2.3	-3.4
Cc1ccccc1NC(=O)C1CCC(=O)N1 (configuration not stated)	0.6	-19.9	-5.4	-9.5	0.2	1.6
CC(C)(C)c1nn(-c2ccccc2)c2nc(Cl)c(C=O)cc12	3.6	1.0	-3.9	-0.4	1.4	0.3
O=S(=O)(NCC1CCCO1)c1ccc(-c2ccc(S(=O)(=O)NCC3CCCO3)cc2)cc1 (configuration not stated)	96.3*	3.6	3.4	19.9	0.5	-3.6
COc1cc(OC)cc(-c2sc3ccc(OC)cc3c2-c2ccc(O)cc2)c1	1.9	20.2	136.1*	.	.	.
Cc1ccc(CNC(=O)Cc2ccc(Br)cc2)cc1	-3.2	21.9	60.3	3.3	-0.2	3.0
O=C(NCc1cccnc1)c1ccc([N+](=O)[O-])cc1	103.3*	17.6	-21.3	-6.7	-1.3	-2.6
Cc1cc(N2C(=O)C(=O)/C(=C(/O)c3ccc(F)cc3)C2c2cccc(Br)c2)no1 (configuration not stated)	-3.1	-12.5	15.0	23.3	-0.8	16.4*
Cc1ccc(S(=O)(=O)CCC(=O)OC(C)C(=O)c2c(C)[nH]c3ccccc23)cc1 (configuration not stated)	-6.4	18.0	-12.2	1.8	1.8	0.2
CC(C)(C)NC(=O)Cn1nnc(-c2ccc(OCc3c(F)cccc3Cl)cc2)n1	8.0	29.9	77.9*	3.0	2.0	1.0
NC(=O)c1c(NC(=O)c2ccccc2F)sc2c1CCCC2	-3.5	-188.5	-9.2	81.7*	3.6	5.2
Cc1cc(Br)c(Cl)cc1NC(=O)CN1C(=O)C2C3CC(c4ccccc4)C(C3)C2C1=O (configuration not stated)	1.5	16.6	79.7*	-1.2	7.0	1.6
N#CC1=C(SCC(=O)c2ccc(Cl)cc2)NC2=C(C(=O)CCC2)C1c1ccco1 (configuration not stated)	8.0	40.2	92.8*	57.9	2.3	6.6
Cc1cc(C)nc(N/N=C2/CCCC/C2=C\c2ccccc2)n1	77.8*	9.4	3.7	-1.8	0.6	0.1
Cc1ccc(C)c(CN2CCC(CNC(=O)Nc3ccc(Cl)cc3)CC2)c1	14.2	44.1	18.9	3.4	0.7	1.3
O=S(=O)(NCc1ccncc1)c1ccc(Br)s1	115.9*	14.1	4.9	9.9	0.0	-6.5
O=C(Cc1ccc(Br)cc1)N1CCOCC1	-2.5	5.7	7.2	0.8	0.2	0.9
COc1cccc(-c2nnc(NC(=O)c3cccc(F)c3)o2)c1	8.4	25.9	34.2	6.6	3.6	13.6
Nn1c(SCC(=O)Nc2ccc3c(c2)OCCO3)nncc1=O	-7.9	10.0	-15.8	-0.2	0.2	-1.7
Cc1ccc(Oc2nc(CN3CCOCC3)nc3sc4c(c23)CCC(C)C4)cc1C (configuration not stated)	-0.2	14.2	120.2*	-3.0	1.2	1.8
Cc1ccc(Cl)cc1NC(=O)c1ccccc1OCC(=O)Nc1ccc(Cl)cc1	65.3	21.9	78.0*	4.7	3.2	2.1
SMILES	Beta apoptosis	Mdm2-MdmX inh	CSC inhib	Calb FLC	PP5 primary	PP1 inh
CSc1nc2cc(Oc3cccc(Cl)c3Cl)c(Cl)cc2[nH]1	0.8	8.7	103.1*	.	-0.2	1.4
Cc1cccc(CN2CCN(C(c3ccccc3)c3ccc(Cl)cc3)CC2)c1 (configuration not stated)	60.7	29.6	85.5*	.	-0.6	-1.3
CN(C)/C=C(\C=N\OCc1ccc(Cl)cc1Cl)C(=O)Nc1ccc(Cl)c(Cl)c1	-0.6	4.8	85.0*	-23.6	0.3	13.6
O=C(COc1ccccc1Cl)Nc1cc(Cl)ccc1Oc1ccccc1	5.6	-4.8	89.1*	-2.7	2.9	-4.0
Cc1ccc2nc(-c3cccc(NS(C)(=O)=O)c3)cc(-c3ccccc3)c2c1	-3.0	31.2	114.5*	-0.8	2.8	-0.1
Cc1onc(-c2ccccc2)c1C(=O)NC(=S)NNC(=O)c1ccccc1O	84.6*	29.5	9.4	23.5	1.4	3.2
CC(=O)Nc1cc(NC(C)=O)cc(C(=O)OC(C)C(=O)Nc2ccc(S(=O)(=O)N3CCCC3)cc2)c1 (configuration not stated)	5.1	29.4	-9.1	-2.9	-1.0	-6.6
CCOC(=O)C1CCN(C(=O)c2ccc3c(c2)NC(=O)/C(=C\c2cccc(C)c2)S3)CC1	8.1	5.1	15.7	11.2	5.8	9.7
CCOc1ccc(-n2c(N)c(C(=O)NCc3ccco3)c3nc4ccccc4nc32)cc1	-8.9	24.3	5.4	18.5	0.7	5.4
COc1ccc2c(c1)sc(N)[n+]2Cc1cc(C)cc2cccnc12	36.4	.	59.7	17.2	0.7	6.4
CCCCN(CC)CCNC(=O)c1ccc2c(Cl)c3c(nc2c1)CCC3	-2.0	39.4	14.8	-7.0	-0.7	-1.5
O=C(COc1ccc([N+](=O)[O-])cc1)Nc1ccc(C(=O)NCc2cccnc2)cc1	101.0*	4.6	14.2	8.0	-1.6	-2.7
CC(=O)c1ccc(N(C(=O)c2csnn2)C(C(=O)NC(C)(C)C)c2cccs2)cc1 (configuration not stated)	1.3	-17.8	1.4	-3.0	-1.3	-1.3
COc1ccc(C)cc1NC(=O)C(=O)N/N=C(\C)CC(=O)Nc1cccnc1	6.5	13.9	-1.7	-1.7	1.3	2.9
CC(=O)C1=C(C)N2CCN=C2S1	.	-4.6	.	1.5	-0.6	-4.7
Cc1cc(N/N=C/c2ccc(N(C)C)cc2)nc(NCc2ccccc2)n1	14.4	40.0	23.1	14.6	4.0	16.3*
O=C(CSCc1cccc(Br)c1)N/N=C/c1ccc2c(c1)OCO2	-1.1	29.4	100.3*	-10.9	1.1	1.1
CCOC(=O)c1c(NC(=S)NC)sc2c1CC(C)(C)SC2	7.7	10.5	4.5	91.3*	0.2	-5.8
COc1ccc(/C=C2\SC(=O)N(CC(=O)NNC(=O)c3ccccc3O)C2=O)cc1OC	-5.5	12.4	9.9	104.8*	1.1	1.9
CCCCc1ccc(-n2nnnc2SCC(=O)Nc2cc(OC)c([N+](=O)[O-])cc2C)cc1	10.3	7.1	16.0	5.7	3.3	4.0
O=C(Oc1ccc(Cl)c2cccnc12)c1cccc([N+](=O)[O-])c1	2.1	-0.7	107.8*	85.0*	0.3	3.8
CCC(C)Nc1nc(-c2cccc(OC)c2O)nc2ccccc12 (configuration not stated)	-11.0	34.9	60.4	-5.2	0.8	0.7
O=C(CSc1ncn[nH]1)Nc1ccc(S(=O)(=O)Nc2ncccn2)cc1	-0.6	-19.0	20.4	-3.3	-0.6	0.8

Assay outcomes (PubChem)
